Measured values as given in PubChem BioAssay AID2284333 (EPA ToxCast).
Inconclusive results are not listed. Activity calls are given as the source filed them. The calls were made as follows: active = hit-call score of the fitted dose curve at least 0.9, where 1 is the maximum; inconclusive = response in the unintended direction; inactive = score below 0.9.

Target: rainbow trout Glucocorticoid Receptor (GR), nr3c1 (gene 100136786) (UniProt P49843)
Test: ATG_rtGR_EcoTox2: Attagene TRANS-FACTORIAL EcoTox-2 HepG2 Assay for rainbow trout Glucocorticoid Receptor (GR)
Method: ATG_EcoTox2 is a cell-based, multiplexed assay created by modifying the existing Attagene TRANS-FACTORIAL system to include a panel of nuclear receptors from some or all the following species: human (Homo sapiens), african clawed frog (Xenopus laevis), rainbow trout (Oncorhynchus mykiss), japanese medaka (Oryzias latipes), and zebrafish (Danio rerio). The ECOTOX2-FACTORIAL format uses HepG2, a human liver cell line, with measurements taken at 24 hours after chemical dosing in a 24-well plate. ATG_rtGR_EcoTox2 is one of 29 assay components calculated in the ATG_EcoTox2 assay. It is designed to make measurements of mRNA induction, a form of inducible reporter, as detected with fluorescence intensity signals by Reverse transcription polymerase chain reaction (RT-PCR) and Capillary electrophoresis technology.The assay endpoint ATG_rtGR_EcoTox2 was analyzed in the positive analysis fitting direction relative to DMSO as the negative control and baseline of activity. Using a type of inducible reporter, measures of mRNA for gain-of-signal activity can be used to understand the reporter gene at the transcription factor-level as they relate to the gene for glucocorticoid receptor. Furthermore, this assay endpoint can be referred to as a primary readout, because this assay has produced multiple assay endpoints where this one serves a reporter gene function. To generalize the intended target to other relatable targets, this assay endpoint is annotated to the nuclear receptor intended target family, where the subfamily is steroidal.
Human liver HepG2 cells are transiently transfected with multiple reporter transcription units (MRTUs) in 6-well plates using FuGene 6 reagent (Roche; 3 ml FuGene/1 mg DNA). The MRTU constructs are regulated by a cis-regulating element (promoter). Each RTU expresses a GAL4-UAS that regulates the transcription of a nearby target reporter gene sequence. A major difference between the CIS and TRANS system is that in CIS activities of endogenous TFs are measured, whereas the TRANS assay evaluates changes in activities of exogenous, chimeric NR-Gal4 proteins. […] At the end of 24 hour incubation, total RNA was isolated using TriZol reagent (Invitrogen). The isolated RNA is then reverse-transcribed using oligo(dT) primer and Mo-MLV reverse transcriptase (Invitrogen) with DNAse I (Ambion) treatment for 30 min. The one-tenth of the produced cDNA was amplified by PCR using Taq DNA polymerase (Invitrogen) and two reporter sequence-specific primers. […] The fragments were purified using Qiaquick PCR columns (Qiagen), analyzed on an ABI 3130xL genetic analyzer (Applied Biosystems) with peak positions identified by using a set of X-rhodamine (ROX)-labeled MapMarker1000 molecular weight standards (BioVentures). […]

Sequence of rainbow trout Glucocorticoid Receptor (GR), nr3c1 (gene 100136786) (P49843 whole entry, looked up): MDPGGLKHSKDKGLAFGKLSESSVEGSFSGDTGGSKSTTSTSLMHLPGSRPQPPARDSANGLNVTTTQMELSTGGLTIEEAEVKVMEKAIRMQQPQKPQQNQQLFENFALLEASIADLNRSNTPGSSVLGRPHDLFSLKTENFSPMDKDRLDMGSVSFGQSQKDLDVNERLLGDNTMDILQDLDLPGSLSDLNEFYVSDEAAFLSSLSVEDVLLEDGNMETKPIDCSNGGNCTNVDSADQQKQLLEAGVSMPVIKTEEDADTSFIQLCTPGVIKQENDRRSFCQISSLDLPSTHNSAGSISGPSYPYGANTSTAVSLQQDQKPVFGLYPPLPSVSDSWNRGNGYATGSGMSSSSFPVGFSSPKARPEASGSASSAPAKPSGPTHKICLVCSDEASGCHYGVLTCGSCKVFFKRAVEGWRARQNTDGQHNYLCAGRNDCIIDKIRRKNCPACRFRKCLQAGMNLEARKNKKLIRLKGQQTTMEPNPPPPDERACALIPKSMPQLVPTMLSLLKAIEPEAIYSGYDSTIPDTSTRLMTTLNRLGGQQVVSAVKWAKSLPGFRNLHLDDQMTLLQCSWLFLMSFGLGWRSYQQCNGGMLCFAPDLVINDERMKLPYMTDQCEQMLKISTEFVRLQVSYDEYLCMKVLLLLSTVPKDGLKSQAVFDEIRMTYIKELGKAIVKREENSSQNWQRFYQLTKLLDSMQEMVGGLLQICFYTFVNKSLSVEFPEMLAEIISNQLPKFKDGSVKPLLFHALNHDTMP

SMILES | outcome
CCCCOCN(C(=O)CCl)c1c(CC)cccc1CC | inactive
[Cl][Sn]([c]1ccccc1)([c]1ccccc1)[c]1ccccc1 | inactive
O=S(=O)(O)C(F)(F)C(F)(F)C(F)(F)C(F)(F)C(F)(F)C(F)(F)F | inactive
O=C(O)C(F)(F)C(F)(F)C(F)(F)C(F)(F)C(F)(F)C(F)(F)C(F)(F)F | inactive
